Experimental findings from PubChem BioAssay (Tox21) are described below.

Experiment [1] is described as follows: Nuclear factor erythroid 2-related factor 2/antioxidant responsive element (Nrf2/ARE) small molecule agonists: qHTS cell viability counter screen in human keratinocytes (AID 1919968; active = well fitted cell-killing curve with a large enough effect in the repeat runs; note: nearly all actives have a fitted effect of over 55% in size; note: potency is the fitted concentration of half-maximal effect). The procedure, abridged:
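Stably transfected HaCaT (KeratinoSens), 1,500/well. Test agents in DMSO were applied for 23 h, 37 C/5% CO2. CellTiter-Fluor was incubated 1 h before the fluorescence read.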

The nature of experiment [2]: Nuclear factor erythroid 2-related factor 2/antioxidant responsive element (Nrf2/ARE) small molecule agonists: luciferase reporter gene qHTS assay in human keratinocytes (AID 1919969). Note: nearly all actives have a fitted effect of over 35% in size.
Experiment [3] concerns the target Gonadotropin-releasing hormone receptor (Homo sapiens) (UniProt P30968). As to the kind of experiment: Human gonadotropin-releasing hormone receptor (GnRHR) small molecule agonists, calcium flux assay in GnRHR-HEK293 cells (AID 1920063). Note: nearly all actives have a fitted effect of over 35% in size. Note: potency is the fitted concentration of half-maximal effect. The method in brief: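 Stable human GnRHR HEK293 line. 18 h plating, then calcium dye for 1 h at 37 C. Agonist-mode compound addition from DMSO stocks; fluorescence monitored 3 min.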
On the technique in general: Calcium flux is commonly read through the fluorescence of an indicator in the cells.

Experiment [4] can be described thus: p53 small molecule agonists, cell-based qHTS assay with human liver microsomes: qHTS cell viability counter screen (AID 1963579). Note: nearly all actives have a fitted effect of over 45% in size. The method in brief:
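Viability of p53RE-bla cells is measured as CellTiter-Glo luminescence following a 16 h, 37 C incubation with compound, liver microsomes from human donors and NADPH.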
On the technique in general: In qHTS, concentration-response curves come from the screen itself.

The nature of experiment [5]: p53 small molecule agonists, cell-based qHTS assay with rat liver microsomes: qHTS cell viability counter screen (AID 1963580). Note: nearly all actives have a fitted effect of over 45% in size. The method in brief:
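Cytotoxicity counter screen: intracellular ATP measured by CellTiter-Glo luminescence in the same wells as the beta-lactamase reporter read, on HCT-116 p53RE-bla cells exposed 16 h at 37 C to compounds with rat liver microsomes and NADPH, each 0.5 mg/mL final.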

A short description of experiment [6]: p53 small molecule agonists, cell-based qHTS assay: qHTS cell viability counter screen (AID 1963581). Note: nearly all actives have a fitted effect of over 45% in size. The procedure, abridged: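 qHTS counter screen: 16 h compound exposure at 37 C of p53RE-bla HCT-116 cells (4,000 per well, seeded 5 h prior), cell viability by ATP luminescence.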
The target of experiment [7] is 5-hydroxytryptamine receptor 2A (Homo sapiens) (UniProt P28223). The experiment in a line: 5-hydroxytryptamine receptor 2A (HTR2A) small molecule antagonists, cell-based qHTS assay (AID 1963586). Note: nearly all actives have a fitted effect of over 45% in size. The method in brief: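 CHO cells stably expressing human HTR2A were plated for 18 h at 37 C, then loaded with calcium dye for 1 h. Compounds were preincubated 5 min at room temperature before DOI (4 nM solution) was added. Kinetic fluorescence was read for 3 min.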
Sequence of 5-hydroxytryptamine receptor 2A (Homo sapiens) (P28223 whole entry, looked up): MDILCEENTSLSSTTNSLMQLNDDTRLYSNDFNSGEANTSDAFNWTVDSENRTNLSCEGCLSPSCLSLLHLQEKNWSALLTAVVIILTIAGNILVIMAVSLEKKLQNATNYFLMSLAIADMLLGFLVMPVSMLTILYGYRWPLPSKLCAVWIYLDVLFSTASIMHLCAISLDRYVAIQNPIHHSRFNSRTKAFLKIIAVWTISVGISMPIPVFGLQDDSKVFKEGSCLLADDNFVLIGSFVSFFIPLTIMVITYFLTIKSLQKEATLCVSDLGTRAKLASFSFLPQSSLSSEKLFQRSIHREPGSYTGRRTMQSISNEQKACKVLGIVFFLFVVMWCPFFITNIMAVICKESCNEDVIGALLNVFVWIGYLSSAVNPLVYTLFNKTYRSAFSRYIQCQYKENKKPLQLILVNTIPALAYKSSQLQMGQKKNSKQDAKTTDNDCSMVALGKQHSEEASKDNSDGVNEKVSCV

The target is the same in experiment [8]. The experiment in a line: 5-hydroxytryptamine receptor 2A (HTR2A) small molecule agonists, cell-based qHTS assay (AID 1963587). Note: nearly all actives have a fitted effect of over 30% in size. Note: potency is the fitted concentration of half-maximal effect. The procedure, abridged:
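CHO cells stably expressing human HTR2A, plated 18 h, loaded with calcium dye 1 h at 37 C. Agonist mode: compounds added and intracellular calcium fluorescence recorded kinetically for 2 min at 1 sec intervals.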

Experiment [9] deals with Muscarinic acetylcholine receptor M1 (Homo sapiens) (UniProt P11229). The experiment in a line: Cholinergic receptor muscarinic 1 (CHRM1) small molecule antagonists, cell-based qHTS assay (AID 1963588). Note: nearly all actives have a fitted effect of over 40% in size. The procedure, abridged:
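Compounds were tested at 15 concentrations in three independent runs. Dye-loaded CHRM1-CHO cells were exposed 5 min at room temperature before stimulation by acetylcholine added at 50nM. Intracellular calcium was read kinetically on FDSS for 3 min.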

The target is the same in experiment [10]. The experiment in a line: Cholinergic receptor muscarinic 1 (CHRM1) small molecule agonists, cell-based qHTS assay (AID 1963589). Note: nearly all actives have a fitted effect of over 35% in size. Note: potency is the fitted concentration of half-maximal effect. The method in brief: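 Kinetic fluorescence (1 s intervals) of calcium-sensitive dye in human M1 CHO cells after compound addition; cells pre-incubated 18 h at 37 C/5% CO2 and dye-loaded 1 h.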
Experiment [11] deals with Beta-2 adrenergic receptor (Homo sapiens) (UniProt P07550). As to the kind of experiment: Adrenergic beta2 receptor (ADRB2) small molecule antagonists, cell-based qHTS assay (AID 1963592). Note: series mostly up to about 92 µM; nearly all actives have a fitted effect of over 50% in size. The procedure, abridged:
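Assay format: CHO-ADRB2 cells, 18-20hr seeding at 37C/5% CO2, then compound plus 1nM isoproterenol agonist mix for 0.5hr RT. Homogeneous time-resolved fluorescence cAMP detection after 1hr, expressed as 665/615 nm ratio.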

Experiment [12] shares this target. As to the kind of experiment: Adrenergic beta2 receptor (ADRB2) small molecule agonists, cell-based qHTS assay (AID 1963593).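 Note: CHO cells stably overexpressing human ADRB2.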 The procedure, abridged:
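CHO cells stably over-expressing ADRB2 were plated overnight at 37C, then dosed with compounds plus a stimulation mix containing 100uM IBMX and 25uM Ro-20-1724 for 0.5hr at room temperature. cAMP was measured by HTRF competition, 1hr.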

The target of experiment [13] is D(2) dopamine receptor (Homo sapiens) (UniProt P14416). As to the kind of experiment: Dopamine D2 receptor (DRD2) small molecule agonists, cell-based qHTS assay (AID 1963594). Note: nearly all actives have a fitted effect of over 35% in size. The method in brief:
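HEK293 cells stably expressing human DRD2, pre-treated with PDE inhibitor Ro20-1724 (0.1 mM final) and compound 10 min at room temperature, then stimulated with NKH477 (200nM […]) for 30 min. cAMP read by HTRF (665/620 nm).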

Experiment [14] shares this target. As to the kind of experiment: Dopamine D2 receptor (DRD2) small molecule antagonists, cell-based qHTS assay (AID 1963595; active = well fitted inhibition curve with a large enough effect in the signal ratio in the repeat runs, with a control signal flat; the % refers to the signal ratio). The procedure, abridged:
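Antagonist mode in DRD2-HEK293 cells: after compound addition with 0.1 mM Ro20-1724, cells received quinpirole (12 nM) and NKH477 (200 nM) for 30 min at room temperature; HTRF cAMP read after 1 h detection.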

Experiment [15] can be described thus: p53 small molecule agonists, cell-based qHTS assay with rat liver microsomes (AID 1963578). The procedure, abridged:
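Quantitative HTS of the Tox21 10K library: p53RE-bla cells, rat liver microsomes plus NADPH at 0.5 mg/mL final each, 16 h at 37 C, beta-lactamase fluorescence detection.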

Experiment [16] is described as follows: p53 small molecule agonists, cell-based qHTS assay (AID 1963582; active = well fitted activation curve with a large enough effect in the signal ratio in the repeat runs, not every such curve was filed as active; the % refers to the signal ratio). The method in brief: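 Measured: fluorescence from cleaved LiveBLAzer substrate. System: p53RE-bla cells, 16 h compound treatment at 37 C, 2 h substrate step at room temperature.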
A short description of experiment [17]: cAMP Responsive Elements (CRE) small molecule agonists, cell-based qHTS assay (AID 1963590). The procedure, abridged:
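Test agents in DMSO were incubated 3 h at 37 C/5% CO2 with CRE-bla HEK 293T cells seeded 18 h earlier; LiveBLAzer B/G FRET substrate was added and read after 2 h at room temperature.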

The nature of experiment [18]: cAMP Responsive Elements (CRE) small molecule antagonists, cell-based qHTS assay (AID 1963591; active = well fitted inhibition curve with a large enough effect in the signal ratio in the repeat runs, not every such curve was filed as active; the % refers to the signal ratio). The procedure, abridged: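 Reporter line CRE-bla HEK 293T in dialyzed-FBS DMEM; cells preincubated 18 h, treated 3 h with compound plus NKH477 (0.25 uM final); LiveBLAzer FRET, 2 h RT.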
The nature of experiment [19]: p53 small molecule agonists, cell-based qHTS assay with human liver microsomes (AID 1963577).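 Note: p53 response element beta-lactamase reporter cells with liver microsomes plus NADPH.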 The method in brief:
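HLM-supplemented p53RE-bla reporter assay: 16 h compound exposure at 37 C, microsomes and NADPH each 0.5 mg/mL final, read by fluorescence intensity.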

“And” between values parts separate entries of the source, which are not always exact repeats. Equal values may be shown once. Unmarked numbers belong to inactive results. Records with an inconclusive call do not appear. The source made the active and inactive calls. Unless noted, calls come from the whole dose curve.

Sequence of Muscarinic acetylcholine receptor M1 (Homo sapiens) (P11229 whole entry, looked up): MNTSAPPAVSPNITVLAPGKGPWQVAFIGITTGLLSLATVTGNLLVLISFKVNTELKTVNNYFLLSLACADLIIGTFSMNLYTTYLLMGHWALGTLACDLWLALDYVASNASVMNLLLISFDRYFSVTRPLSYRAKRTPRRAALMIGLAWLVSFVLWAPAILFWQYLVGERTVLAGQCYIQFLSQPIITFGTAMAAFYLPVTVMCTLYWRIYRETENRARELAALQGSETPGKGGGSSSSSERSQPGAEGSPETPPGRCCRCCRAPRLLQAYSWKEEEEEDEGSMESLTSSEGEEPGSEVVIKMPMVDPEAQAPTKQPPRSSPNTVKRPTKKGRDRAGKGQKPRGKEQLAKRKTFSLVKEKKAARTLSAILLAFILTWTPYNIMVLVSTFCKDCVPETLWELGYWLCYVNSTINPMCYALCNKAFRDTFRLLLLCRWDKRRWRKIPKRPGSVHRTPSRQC
Sequence of Gonadotropin-releasing hormone receptor (Homo sapiens) (P30968 whole entry, looked up): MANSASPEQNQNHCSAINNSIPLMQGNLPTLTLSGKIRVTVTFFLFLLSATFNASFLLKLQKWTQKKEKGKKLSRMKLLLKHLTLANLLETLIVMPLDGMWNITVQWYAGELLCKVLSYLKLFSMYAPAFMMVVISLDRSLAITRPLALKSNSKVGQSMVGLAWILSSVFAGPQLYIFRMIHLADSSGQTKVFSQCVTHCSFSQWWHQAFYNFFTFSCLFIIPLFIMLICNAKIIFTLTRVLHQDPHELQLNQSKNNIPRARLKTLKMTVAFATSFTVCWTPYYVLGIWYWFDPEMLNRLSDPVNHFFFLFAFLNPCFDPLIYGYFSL
Sequence of D(2) dopamine receptor (Homo sapiens) (P14416 whole entry, looked up): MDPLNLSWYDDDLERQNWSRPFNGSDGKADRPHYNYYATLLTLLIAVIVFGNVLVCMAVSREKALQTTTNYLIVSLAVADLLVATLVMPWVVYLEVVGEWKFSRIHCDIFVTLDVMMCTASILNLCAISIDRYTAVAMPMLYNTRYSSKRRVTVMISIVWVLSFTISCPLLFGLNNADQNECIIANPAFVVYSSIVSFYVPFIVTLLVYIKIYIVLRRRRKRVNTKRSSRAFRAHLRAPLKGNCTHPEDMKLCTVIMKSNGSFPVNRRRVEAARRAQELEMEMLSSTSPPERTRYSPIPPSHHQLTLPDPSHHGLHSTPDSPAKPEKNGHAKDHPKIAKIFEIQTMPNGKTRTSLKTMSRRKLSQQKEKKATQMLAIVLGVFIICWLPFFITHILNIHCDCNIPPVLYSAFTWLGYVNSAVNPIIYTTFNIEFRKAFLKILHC
Sequence of Beta-2 adrenergic receptor (Homo sapiens) (P07550 whole entry, looked up): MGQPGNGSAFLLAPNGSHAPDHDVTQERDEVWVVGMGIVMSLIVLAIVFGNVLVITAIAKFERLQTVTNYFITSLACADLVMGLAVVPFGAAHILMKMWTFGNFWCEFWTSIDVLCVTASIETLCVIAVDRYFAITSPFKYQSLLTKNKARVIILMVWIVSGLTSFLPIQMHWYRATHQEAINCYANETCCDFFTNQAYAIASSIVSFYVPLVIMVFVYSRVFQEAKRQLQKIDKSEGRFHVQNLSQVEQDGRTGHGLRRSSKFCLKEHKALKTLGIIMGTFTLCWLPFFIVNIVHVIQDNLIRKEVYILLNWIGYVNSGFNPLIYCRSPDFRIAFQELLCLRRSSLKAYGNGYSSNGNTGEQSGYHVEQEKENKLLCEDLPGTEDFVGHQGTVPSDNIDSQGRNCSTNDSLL

For the molecule `O=C1OC2(c3cc(Br)c(O)c(Br)c3Oc3c2cc(Br)c(O)c3Br)c2c(Cl)c(Cl)c(Cl)c(Cl)c21`, the Potency is 4.86 µM (active) and 18.6 µM (active) in experiment [1]; 39 µM (active) and 23.6 µM (active) in [3]; 17.4 µM (active) and 33.4 µM (active) in experiment [8]; 49.1 µM (active) and 33.4 µM (active) in experiment [10]. The Potency entry in experiment [2], in experiment [4], in experiment [5], in [6], in experiment [7] and in experiment [9] was “inactive” in each case. Further, the Potency entry in [11], in experiment [12], in experiment [13] and in experiment [14] was “inactive” in each case.

Regarding `O=P(OC(CCl)CCl)(OC(CCl)CCl)OC(CCl)CCl`, the Potency entry in [1], in experiment [2], in [3], in experiment [15], in experiment [4] and in experiment [5] was “inactive” in each case. Besides, the Potency entry in experiment [6], in [16], in [7], in [9], in experiment [10] and in experiment [17] was “inactive” in each case. Further, the Potency result in experiment [18], in [11], in experiment [13] and in experiment [14] was “inactive” each time. Also, in experiment [8], the Potency is 43.4 µM (active) and 2.19 µM (active).

On to `Cc1ccc(C(=O)Nc2ccc(S(=O)(=O)O)c3cc(S(=O)(=O)O)cc(S(=O)(=O)O)c23)cc1NC(=O)c1cccc(NC(=O)Nc2cccc(C(=O)Nc3cc(C(=O)Nc4ccc(S(=O)(=O)O)c5cc(S(=O)(=O)O)cc(S(=O)(=O)O)c45)ccc3C)c2)c1`, for which the Potency entry in experiment [1], in [2], in experiment [3], in experiment [19], in [15] and in experiment [4] was “inactive” each time. The Potency entry in experiment [16], in experiment [7], in experiment [8], in experiment [10], in experiment [17] and in experiment [18] was “inactive” each time. In addition, the Potency entry in experiment [11], in experiment [12] and in experiment [13] was “inactive” throughout.

Regarding `CCNc1nc(N)nc(Cl)n1`, the Potency entry in experiment [1], in experiment [2], in [3], in [19], in experiment [4] and in experiment [5] was “inactive” in each case. Besides, the Potency entry in experiment [6], in experiment [7], in experiment [8], in experiment [9], in [10] and in [17] was “inactive” in each case. Besides, the Potency entry in experiment [11], in experiment [13] and in experiment [14] was “inactive” in each case.

As to `COc1cc(C(=S)N2CCOCC2)ccc1O`, the Potency entry in [1], in experiment [2], in experiment [3], in experiment [19], in [15] and in experiment [5] was “inactive” throughout. Further, the Potency entry in [6], in [7], in experiment [8], in [9], in experiment [10] and in experiment [17] was “inactive” in each case. Further, the Potency result in experiment [18], in experiment [11], in [12] and in experiment [14] was “inactive” each time.

For `CNC(=O)[C@H]1O[C@@H](n2cnc3c(NCc4cc(Cl)ccc4OCc4cc(C)no4)ncnc32)[C@H](O)[C@@H]1N`, the Potency result in experiment [1], in [2], in experiment [3], in [19], in experiment [15] and in experiment [4] was “inactive” throughout. For the same molecule, the Potency result in [6], in experiment [16], in experiment [7], in experiment [8], in experiment [9] and in [10] was “inactive” in each case. For the same molecule, the Potency result in experiment [17], in experiment [18], in [11] and in experiment [14] was “inactive” in each case.

Take `O=C(O)C1CCC(C(=O)O)CC1` (stereo not drawn): the Potency result in experiment [1], in experiment [2], in [3], in [15], in experiment [4] and in [6] was “inactive” throughout. Also, the Potency result in experiment [16], in experiment [7], in experiment [8], in [9], in experiment [10] and in experiment [17] was “inactive” in each case. Also, the Potency entry in experiment [11], in [12], in [13] and in experiment [14] was “inactive” throughout.

On to `CCOC(=O)CN1CCCC1=O`, for which the Potency result in experiment [1], in experiment [2], in experiment [3], in [15], in [4] and in [5] was “inactive” each time. In addition, the Potency result in experiment [6], in experiment [16], in experiment [7], in experiment [8], in [9] and in [10] was “inactive” throughout. Moreover, the Potency entry in experiment [17], in experiment [11], in [12], in [13] and in [14] was “inactive” throughout.

As to `CC(C)(CCl)c1ccccc1`, the Potency result in [1], in experiment [2], in experiment [3], in [19], in experiment [15] and in [4] was “inactive” throughout. Besides, the Potency entry in experiment [6], in experiment [16], in experiment [7], in experiment [8], in experiment [9] and in experiment [17] was “inactive” each time. Also, the Potency result in [18], in [11], in experiment [12], in experiment [13] and in experiment [14] was “inactive” each time.
